This is part of a sample that, as a whole, favours compounds with a hit. Of some 83,000 tested, about 20% had one in any assay.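 Step 1: grow cells in 96-well plates. Step 2: add test compound at a single concentration. Step 3: incubate 48 h. Step 4: record percent growth.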 Unmarked numbers belong to inactive results. The source made the active and inactive calls. The calls were made as follows: active = growth percent below 10; inactive = the rest.
Key:
Experiment in all cases: NCI-60 one-dose screen, 48 h (100 = growth as untreated, 0 = no growth, -100 = all killed)
Settings in all cases: 10 µM
[1] = test system: NCI-H23 lung
[2] = test system: NCI-H226 lung
[3] = test system: NCI-H322M lung
[4] = test system: HOP-62 NSCLC
[5] = test system: NCI-H460 lung
[6] = test system: NCI-H522 lung
[7] = test system: A549/ATCC NSCLC
[8] = test system: 786-0 renal
[9] = test system: COLO 205 colon
[10] = test system: DU-145 prostate

Row | Structure (SMILES) | growth [1] | growth [2] | growth [3] | growth [4] | growth [5] | growth [6] | growth [7] | growth [8] | growth [9] | growth [10]
1 | COc1cc2cc3c(nc2cc1OC)CCN3Cc1ccc(NC(=O)c2ccc(Cl)c(C(F)(F)F)c2)cc1 | 99.7% | 71.2% | 84.9% | 105% | 107% | 86.6% | 97% | 105% | 109% | 117%
2 | Clc1cccc(-c2nc(-c3cccs3)no2)c1 | 92.8% | 100% | 114% | 97.8% | 110% | 92% | 94.1% | 99.6% | 114% | 120%
3 | N#Cc1c(C#N)c(SSc2c(C#N)c(C#N)c(N)n2-c2ccccc2)n(-c2ccccc2)c1N | 94.8% | 101% | 108% | 109% | 120% | 67.3% | 112% | 101% | 97.4% | 115%
4 | COc1ccc2c(c1)sc1nc(-c3ccccc3)c(-c3ccsc3)n12 | 36% | 55.8% | 53.4% | 36.8% | 7.9% (active) | -13.4% (active) | 31.1% | 57.5% | 3.28% (active) | 3.69% (active)
5 | CC(C)(C)NC/C(=C\c1ccccc1)C(=O)c1ccccc1 | 12.4% | 49.1% | 63.3% | 26.5% | 8.72% (active) | -92.5% (active) | 30.1% | -41.6% (active) | -74.1% (active) | 21.8%
6 | COC(=O)[C@@H]1[C@H](O)[C@H](C)[C@H](O)[C@@](C)(O)/C=C\C=C(C)C(=O)Nc2c(C)c(OC(C)=O)c3c(c2O)C(=O)C(C)=C2OCOC(=C23)C(C)=C[C@@](C)(O)[C@H](O)[C@@H](C)[C@H]1OC(C)=O | 101% | 109% | 125% | 111% | 127% | 105% | 110% | 95.2% | 112% | 85.5%
7 | CCCCCCCCCCCCCCCCN(C(C)c1ccccc1)S(=O)(=O)c1ccc(OC)c(N)c1 (stereo not given) | 93.7% | 108% | 128% | 117% | 107% | 90.5% | 107% | 124% | 123% | 116%
8 | COc1ccc(-c2nn(-c3cccc(NC(=O)Nc4cc(C(F)(F)F)cc(C(F)(F)F)c4)c3)cc2-c2ccncc2)cc1Cl | 5.1% (active) | 24.2% | 4.66% (active) | 3.91% (active) | -3.36% (active) | -30% (active) | 0.691% (active) | -12.8% (active) | -88.9% (active) | 17.6%
9 | CCN(CC)CCC(CNc1c(C)cnc2cc(Cl)ccc12)c1ccc(Cl)cc1 (stereo not given) | 61.3% | 102% | 53.8% | 66.2% | 67.7% | 31.7% | 64.7% | 58.2% | -45.5% (active) | 79%
10 | O=C(Nc1ccncc1)C(=O)c1cn(S(=O)(=O)c2ccc(F)cc2)c2ccccc12 | 36.8% | 53.7% | 84.9% | 36.2% | 74.7% | 0.626% (active) | 82.3% | 43.9% | 103% | 32%
11 | COc1cc(-c2nc(-c3nnc(-c4ccc(F)c(Cl)c4)o3)c3ccccn23)cc(OC)c1OC | 70.1% | 15.3% | 54.5% | -65.6% (active) | 7.43% (active) | 5.92% (active) | 23.7% | 45.5% | 43.7% | 41%
12 | O=C(Nc1cccc(-n2cc(-c3ccncc3)c(-c3ccc(O)c(Cl)c3)n2)c1)c1cc(C(F)(F)F)cc(C(F)(F)F)c1 | 57.5% | 75.9% | 74.3% | 78.9% | 21.5% | 24.3% | 33.7% | 71.4% | 94.8% | 73.5%
13 | COc1cc(C(=O)/C=C/c2cc(-c3cc(OC)c(OC)c(OC)c3)n[nH]2)cc(OC)c1OC | 68.4% | 36.8% | -8.96% (active) | -30.1% (active) | 29.7% | -75.5% (active) | 53.6% | -71.7% (active) | -88.3% (active) | 4.4% (active)
14 | CC(=O)[C@H]1CC[C@H]2[C@@H]3CCC4=CC(=O)C=C[C@]4(C)[C@H]3CC[C@]12C | 90% | 88.4% | 97% | 100% | 96.1% | 81.4% | 94.4% | 99.8% | 119% | 108%
15 | CN1CCCNc2c(c(=O)c2=O)NCCCN(C)CCCNc2c(c(=O)c2=O)NCCCN(C)CCCNc2c(c(=O)c2=O)NCCCN(C)CCCNc2c(c(=O)c2=O)NCCCN(C)CCCNc2c(c(=O)c2=O)NCCCN(C)CCCNc2c(c(=O)c2=O)NCCCN(C)CCCNc2c(c(=O)c2=O)NCCC1 | 46.8% | 74.6% | 44.8% | 49.1% | 32.1% | 56.1% | 37.1% | 54.3% | 13.9% | -30.2% (active)
16 | Cc1nc2c(c(=O)[nH]1)OCN(Cc1ccccc1)C2 | 100% | 103% | 105% | 107% | 110% | 111% | 112% | 101% | 112% | 108%
17 | COc1cccc(C(=O)Nc2ccc(CN3CCc4nc5cc(OC)c(OC)cc5cc43)cc2)c1 | 56.9% | 68.4% | 61.7% | 81% | 9.4% (active) | 42.7% | 36.5% | 64.1% | 44.1% | 46.1%
18 | Clc1ccc(-c2cn(-c3ccccc3)c(-c3ccccc3)n2)c(Cl)c1 | 67.6% | 40.7% | -17% (active) | 31.6% | -100% (active) | 42.6% | -8.47% (active) | -50.3% (active) | -64.3% (active) | -89.7% (active)
19 | CN(C)CCN1C(=O)c2cccc3c(-c4ccc5ncn(C6CCCCC6)c5c4)ccc(c23)C1=O | 30.5% | 25.1% | 25.3% | 23.4% | 1.4% (active) | 4.65% (active) | 3.34% (active) | 19.1% | 8.59% (active) | 27%
20 | COc1cc(-c2nc(-c3nnc(-c4ccccc4Cl)o3)c3ccccn23)cc(OC)c1OC | 91.1% | 84% | 88.3% | 87.2% | 95.4% | 78.4% | 72% | 105% | 85.4% | 98.5%
21 | O=C(Nc1cccc(-n2cc(-c3ccncc3)c(-c3ccc(O)c(Cl)c3)n2)c1)c1ccc(N2CCOCC2)c(C(F)(F)F)c1 | 42.2% | 85.8% | 44.5% | 41.5% | 11.6% | 35.6% | 22.9% | 8.9% (active) | 51.2% | 62.7%
22 | C=C(NC(=O)C(=C)NC(=O)c1csc(C2=NC3c4csc(n4)C4NC(=O)c5csc(n5)C(C(C)(O)C(C)O)NC(=O)C5CSC(=N5)/C(=C/C)NC(=O)C(C(C)O)NC(=O)c5csc(n5)C3(CC2)NC(=O)C(C)NC(=O)C(=C)NC(=O)C(=C)NC(=O)C(C(C)C)NC2C=Cc3c(C(C)O)cc(nc3C2O)C(=O)OC4C)n1)C(N)=O (stereo not given) | 11.1% | -26.3% (active) | 45.9% | 2.24% (active) | 1.43% (active) | -39.1% (active) | 31.7% | -10.4% (active) | -70.2% (active) | -23% (active)

— PubChem BioAssay (NCI)
